Bioassay records as filed in PubChem BioAssay.
Pf Dd2 inh – qHTS Primary assay for Inhibitors of Plasmodium falciparum Dd2 growth in vitro; P. falciparum Dd2 growth, SYBR Green, 72 h; Potency, µM (doses to about 28.9 µM), inactives show at the highest dose activity, negative = inhibition, hits mostly inhibitors; 4.3% of 120,000 active; AID 1347417, 2020; active = well fitted inhibition curve with a large enough effect;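 note: plate controls were DMSO vehicle for no effect and reference drug for full effect; nearly all actives have a fitted effect of over 65% in size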
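Infected erythrocytes (Dd2, 0.3% parasitemia, 2.5% hematocrit final) are added to compound in RPMI-1640/Albumax II medium, grown 72 h at 37C in low oxygen, then lysed with saponin/Triton-X containing SYBR Green and read by fluorescence.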
* hit, by the source's call; i = inactive; [ ] = dose if it differs, or a comment. This is one part of a sample in which hits are shown more often than they occur. Potency is the fitted concentration of half-maximal effect.

SMILES	Pf Dd2 inh
N#CC1CCN(C(=O)c2nc(-c3cccnc3)c3cnccn23)CC1	-16%[44.1 µM]
O=S(=O)(NCC1(COc2ccc(C(F)(F)F)cn2)C[C@@H](O)[C@@H](O)C1)c1ccc(F)cc1 (some centres not stated)	i
CNC(=O)[C@@H]1CN(C(=O)Cc2cc(C)no2)C[C@H]1COC	6%
O=C(COc1ccccc1)N1C[C@@H]2C[C@H](C1)c1c(NS(=O)(=O)c3ccccc3)ccc(=O)n1C2	-25%
COc1ccc(CCC(=O)N2CCC[C@H]2c2nc(-c3ccc(OC)c(OC)c3)no2)cc1	i
COc1ccc(CN2COc3ccc4c(-c5ccccc5)cc(=O)oc4c3C2)cc1	1.1µM*
O=C(NC1CCCN(c2cc(-c3ccc(F)cc3)[nH]n2)C1)c1ccc2nc[nH]c2c1 (configuration not stated)	-17%
CCOC(=O)CCNC(=O)N1CCC(N2C(=O)C3(CCCCC3)C2c2ccncc2)CC1 (configuration not stated)	-1%
COc1ccc2c(c1)CN(Cc1ccccc1Cl)CC[C@H]1COC(=O)N21	11µM*
COC(=O)[C@@H]1Cc2ncn(C)c2CN1C(=O)CC(C)(C)CC(=O)O	10%[44.1 µM]
Cc1ccc(-c2cc3c(ccn3C)c(C(=O)NCc3cccnc3)n2)cn1	i
CCN(CC)C(=O)[C@@H]1CCC[C@@H](NC2CCN(C)CC2)CN(C)C(=O)C1	10%[44.1 µM]
COc1ccc([C@@H]2CN(c3ncccc3C#N)C[C@H]2NC(C)=O)cc1	-7%
Cc1ccc(-c2nc(C)c(C(=O)Nc3ccc4c(c3)C(=O)N3CCC[C@H]3C(=O)N4)s2)cc1	-12%
COc1ccc(Cl)cc1S(=O)(=O)N1CCC(OC2CCN(C)CC2)CC1	3.2µM*
CC(=O)NCC(=O)N1Cc2ccccc2CC2(CCCN2C)C1 (configuration not stated)	22%
Cn1nc(C(=O)NCC(=O)N2CCCCCCNC(=O)CC2c2ccccc2)c2ccccc21 (configuration not stated)	0.63µM*
CCCCSc1nc(-c2cccc(OC)c2)nc2c1Cc1c(CO)cnc(C)c1O2	-14%
O=C(c1ccc2c(c1)N(Cc1ccc(F)cc1Cl)C(=O)c1ccccc1S2)N1CCC2(CC1)OCCO2	i
COC(=O)CNC(=O)C1CCc2nnc(-c3ccccc3OC)n21 (configuration not stated)	37%
CCNC(=O)N1CCCC1C(=O)Nc1ccccc1-c1ccc(OC)cc1 (configuration not stated)	6%
Cc1cccc(C)c1NC(=O)C1CCCN1S(=O)(=O)c1cccc2nsnc12 (configuration not stated)	i
COc1ccccc1N1CCN(C(=O)Nc2cn(CC(C)C)c(=O)c3ccccc23)CC1	45%[5.79 µM]
CN1CCN(C(CNC(=O)C(=O)Nc2cccc(Cl)c2)c2ccc3c(c2)OCO3)CC1 (configuration not stated)	7.1µM*
CN(C)c1ccc(NC(=O)CCSc2nc(-c3ccco3)cc(C(F)(F)F)n2)cc1	11µM*
SMILES	Pf Dd2 inh
COc1ccc(NC(=O)Cn2cc(S(=O)(=O)N3CCC(C)CC3)c3ccccc3c2=O)cc1Cl	-17%
Cc1cc(Cl)ccc1NC1CN(C(=O)OC(C)(C)C)C1	-9%[44.1 µM]
COC[C@H]1CCCN1C(=O)C[C@@H]1O[C@H](CNS(=O)(=O)c2ccc(Cl)cc2)[C@@H](O)[C@H]1O	-1%
CC1CCC(NC(=O)c2ccc3c(c2)N(Cc2ccccc2F)C(=O)c2ccccc2S3=O)CC1 (configuration not stated)	10µM*
CNC(=O)C1(C)CN(Cc2ccccc2)Cc2ccc(Nc3ccccc3)nc21 (configuration not stated)	10µM*
CS(=O)(=O)N1C[C@H]2CCN(Cc3cc(Cl)ccc3F)C[C@H]21	-1%
COc1ccc(CCNC(=O)Cc2ccc(N(Cc3ccccc3)C(=O)c3ccco3)cc2)cc1	-7%
N#C/C(=C\c1ccc(Cl)cc1)c1nc2ccccc2[nH]1	i
O=C(Nc1cccc(-c2ccco2)c1)C1CCN(Cc2ccc(CO)o2)CC1	-25%
O=C(N[C@H]1CCN2C(=O)c3cc(/C=C/c4ccccc4)ccc3NC(=O)[C@H]12)c1cnccn1	-14%[44.1 µM]
COc1cccc(CC2(CO)CCCN(c3ccc(-c4nccn4C)nn3)C2)c1 (configuration not stated)	8.9µM*
O=C(c1ccsc1)N1CCC2(CC1)CC(N(Cc1ccccc1)C1CC1)CCO2 (configuration not stated)	-28%
Fc1ccc(-c2cc(CC3(NCc4cccc5c4OCO5)COC3)no2)cc1	-11%[44.1 µM]
COc1ccc(-c2nnc(C[C@@H]3C[C@@H](C(C)C)[C@H](CO)C=C3C)o2)cc1	10µM*
COc1cc(Nc2nc(-c3ccccc3F)no2)cc(OC)c1OC	13µM*
CN[C@@H](CO)C(=O)NCc1nc(-c2ccc(C)cc2)c(-c2ccccn2)[nH]1	-20%
O=C1[C@H]2CN(S(=O)(=O)c3ccc(F)cc3)CCN2C(=O)N1CCO	19%[44.1 µM]
COc1ccc(CCc2nc3nccc(-c4ccc(F)cc4)n3n2)cc1OC	-11%
CCC1=C(C(=O)OC)C(c2cccc(C)c2)N2C(CC(=O)Nc3ccc(OC)cc3)=CSC2=N1 (configuration not stated)	3.2µM*
